Our source for the residual activity values is ChEMBL document CHEMBL2218924, “A broad activity screen in support of a chemogenomic map for kinase signalling research and drug discovery” (Biochem J, 2013).

Experiment [1] concerns the target T1, Serine/threonine-protein kinase 17A (Homo sapiens) (UniProt Q9UEE5).
T1 sequence (whole entry): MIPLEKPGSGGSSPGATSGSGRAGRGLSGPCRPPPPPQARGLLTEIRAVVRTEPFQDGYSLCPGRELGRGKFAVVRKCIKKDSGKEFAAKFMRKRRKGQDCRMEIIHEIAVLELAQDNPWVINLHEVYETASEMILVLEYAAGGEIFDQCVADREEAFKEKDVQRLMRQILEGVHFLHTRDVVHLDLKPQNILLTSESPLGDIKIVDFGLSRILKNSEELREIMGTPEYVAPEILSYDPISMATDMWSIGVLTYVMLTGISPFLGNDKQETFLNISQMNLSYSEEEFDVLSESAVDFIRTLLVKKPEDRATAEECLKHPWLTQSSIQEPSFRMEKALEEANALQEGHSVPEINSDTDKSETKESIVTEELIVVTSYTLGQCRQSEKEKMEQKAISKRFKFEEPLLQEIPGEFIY
The following applies: at 1 µM.

Experiment [2] addresses T1, Serine/threonine-protein kinase 17A (Homo sapiens). The following applies: at 10 µM.
Experiment [3] deals with T2, Dual specificity tyrosine-phosphorylation-regulated kinase 2 (Homo sapiens) (UniProt Q92630).
T2 sequence (whole entry): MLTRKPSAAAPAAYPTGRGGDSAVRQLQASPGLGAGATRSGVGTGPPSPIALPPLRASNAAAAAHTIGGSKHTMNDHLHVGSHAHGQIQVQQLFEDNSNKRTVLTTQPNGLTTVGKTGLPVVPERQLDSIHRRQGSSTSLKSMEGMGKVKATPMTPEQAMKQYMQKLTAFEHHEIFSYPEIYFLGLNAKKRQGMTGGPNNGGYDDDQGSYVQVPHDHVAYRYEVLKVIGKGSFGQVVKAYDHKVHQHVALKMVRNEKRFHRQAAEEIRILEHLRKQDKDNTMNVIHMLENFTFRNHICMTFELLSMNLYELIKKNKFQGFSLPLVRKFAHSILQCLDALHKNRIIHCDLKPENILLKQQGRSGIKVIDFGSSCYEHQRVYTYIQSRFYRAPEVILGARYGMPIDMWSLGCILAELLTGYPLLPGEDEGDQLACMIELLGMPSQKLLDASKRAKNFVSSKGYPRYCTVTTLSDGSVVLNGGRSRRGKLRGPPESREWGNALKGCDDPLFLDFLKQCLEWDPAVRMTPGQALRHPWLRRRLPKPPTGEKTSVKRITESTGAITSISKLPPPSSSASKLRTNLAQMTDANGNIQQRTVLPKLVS
The following applies: at 1 µM.

Experiment [4] has as its target T2, Dual specificity tyrosine-phosphorylation-regulated kinase 2 (Homo sapiens). As to conditions: at 10 µM.
In experiment [5] the target is T3, Ephrin type-A receptor 1 (Homo sapiens) (UniProt P21709).
T3 sequence (whole entry): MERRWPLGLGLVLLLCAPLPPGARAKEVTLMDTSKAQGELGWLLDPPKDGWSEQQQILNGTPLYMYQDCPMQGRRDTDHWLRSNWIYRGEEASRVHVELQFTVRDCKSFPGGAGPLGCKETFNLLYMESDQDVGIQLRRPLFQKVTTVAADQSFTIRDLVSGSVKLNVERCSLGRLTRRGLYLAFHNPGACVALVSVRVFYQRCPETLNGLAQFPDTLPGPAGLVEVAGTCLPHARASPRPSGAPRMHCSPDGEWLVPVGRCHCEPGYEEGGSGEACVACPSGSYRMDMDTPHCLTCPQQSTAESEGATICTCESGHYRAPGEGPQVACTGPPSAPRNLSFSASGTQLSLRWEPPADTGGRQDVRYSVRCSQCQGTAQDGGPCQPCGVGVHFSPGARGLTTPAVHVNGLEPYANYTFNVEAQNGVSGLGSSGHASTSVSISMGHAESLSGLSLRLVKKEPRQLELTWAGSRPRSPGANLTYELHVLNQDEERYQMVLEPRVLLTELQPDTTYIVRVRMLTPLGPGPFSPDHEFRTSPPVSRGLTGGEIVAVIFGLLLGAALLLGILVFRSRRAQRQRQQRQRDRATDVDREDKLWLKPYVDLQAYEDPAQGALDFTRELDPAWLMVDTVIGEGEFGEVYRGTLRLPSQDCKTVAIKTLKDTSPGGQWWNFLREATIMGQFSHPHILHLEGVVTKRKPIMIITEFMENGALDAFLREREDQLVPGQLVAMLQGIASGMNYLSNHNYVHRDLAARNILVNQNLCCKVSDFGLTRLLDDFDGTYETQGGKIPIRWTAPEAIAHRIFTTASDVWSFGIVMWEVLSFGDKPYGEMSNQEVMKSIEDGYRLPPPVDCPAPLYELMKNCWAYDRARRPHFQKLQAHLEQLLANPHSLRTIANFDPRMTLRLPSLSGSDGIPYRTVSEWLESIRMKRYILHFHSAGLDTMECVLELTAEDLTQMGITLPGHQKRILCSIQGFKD
The following applies: at 1 µM.

Experiment [6] has as its target T3, Ephrin type-A receptor 1 (Homo sapiens). The following applies: at 10 µM.
Experiment [7] concerns the target Ephrin type-A receptor 2 (Homo sapiens) (UniProt P29317). The following applies: at 1 µM.
The target is the same in experiment [8]. The following applies: at 10 µM.
Experiment [9] addresses T4, Ephrin type-A receptor 3 (Homo sapiens) (UniProt P29320).
T4 sequence (whole entry): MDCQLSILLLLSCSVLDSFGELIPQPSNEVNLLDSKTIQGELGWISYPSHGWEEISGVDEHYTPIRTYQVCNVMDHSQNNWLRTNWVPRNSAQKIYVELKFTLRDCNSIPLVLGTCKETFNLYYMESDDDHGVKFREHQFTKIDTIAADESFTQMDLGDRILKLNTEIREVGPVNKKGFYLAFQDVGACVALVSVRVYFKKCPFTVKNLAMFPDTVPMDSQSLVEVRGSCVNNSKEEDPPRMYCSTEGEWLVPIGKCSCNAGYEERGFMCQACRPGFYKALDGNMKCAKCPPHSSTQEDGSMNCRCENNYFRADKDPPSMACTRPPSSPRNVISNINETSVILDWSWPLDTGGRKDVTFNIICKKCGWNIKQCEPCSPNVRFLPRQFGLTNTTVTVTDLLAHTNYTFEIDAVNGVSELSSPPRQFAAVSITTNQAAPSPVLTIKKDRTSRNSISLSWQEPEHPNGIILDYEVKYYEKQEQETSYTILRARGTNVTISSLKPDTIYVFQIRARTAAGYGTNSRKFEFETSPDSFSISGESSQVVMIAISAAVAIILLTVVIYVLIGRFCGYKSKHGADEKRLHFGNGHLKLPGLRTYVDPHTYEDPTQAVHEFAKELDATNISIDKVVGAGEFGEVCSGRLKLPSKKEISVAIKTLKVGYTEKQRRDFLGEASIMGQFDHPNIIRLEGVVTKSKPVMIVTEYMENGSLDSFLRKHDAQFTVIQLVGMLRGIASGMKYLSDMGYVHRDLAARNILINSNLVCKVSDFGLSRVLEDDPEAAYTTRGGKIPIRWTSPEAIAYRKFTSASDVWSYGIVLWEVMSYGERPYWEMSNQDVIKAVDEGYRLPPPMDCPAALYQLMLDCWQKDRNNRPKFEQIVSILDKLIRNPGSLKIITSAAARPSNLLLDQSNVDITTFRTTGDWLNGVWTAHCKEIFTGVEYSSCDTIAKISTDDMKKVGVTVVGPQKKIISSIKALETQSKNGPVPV
The following applies: at 1 µM.

Experiment [10] concerns the target T4, Ephrin type-A receptor 3 (Homo sapiens). As to conditions: at 10 µM.
Experiment [11] has as its target Ephrin type-A receptor 4 (Homo sapiens) (UniProt P54764). The following applies: at 1 µM.
The target is the same in experiment [12]. As to conditions: at 10 µM.
The target in experiment [13] is Ephrin type-A receptor 5 (Homo sapiens) (UniProt P54756). As to conditions: at 1 µM.
Sequence of Ephrin type-A receptor 5 (Homo sapiens) (P54756 whole entry): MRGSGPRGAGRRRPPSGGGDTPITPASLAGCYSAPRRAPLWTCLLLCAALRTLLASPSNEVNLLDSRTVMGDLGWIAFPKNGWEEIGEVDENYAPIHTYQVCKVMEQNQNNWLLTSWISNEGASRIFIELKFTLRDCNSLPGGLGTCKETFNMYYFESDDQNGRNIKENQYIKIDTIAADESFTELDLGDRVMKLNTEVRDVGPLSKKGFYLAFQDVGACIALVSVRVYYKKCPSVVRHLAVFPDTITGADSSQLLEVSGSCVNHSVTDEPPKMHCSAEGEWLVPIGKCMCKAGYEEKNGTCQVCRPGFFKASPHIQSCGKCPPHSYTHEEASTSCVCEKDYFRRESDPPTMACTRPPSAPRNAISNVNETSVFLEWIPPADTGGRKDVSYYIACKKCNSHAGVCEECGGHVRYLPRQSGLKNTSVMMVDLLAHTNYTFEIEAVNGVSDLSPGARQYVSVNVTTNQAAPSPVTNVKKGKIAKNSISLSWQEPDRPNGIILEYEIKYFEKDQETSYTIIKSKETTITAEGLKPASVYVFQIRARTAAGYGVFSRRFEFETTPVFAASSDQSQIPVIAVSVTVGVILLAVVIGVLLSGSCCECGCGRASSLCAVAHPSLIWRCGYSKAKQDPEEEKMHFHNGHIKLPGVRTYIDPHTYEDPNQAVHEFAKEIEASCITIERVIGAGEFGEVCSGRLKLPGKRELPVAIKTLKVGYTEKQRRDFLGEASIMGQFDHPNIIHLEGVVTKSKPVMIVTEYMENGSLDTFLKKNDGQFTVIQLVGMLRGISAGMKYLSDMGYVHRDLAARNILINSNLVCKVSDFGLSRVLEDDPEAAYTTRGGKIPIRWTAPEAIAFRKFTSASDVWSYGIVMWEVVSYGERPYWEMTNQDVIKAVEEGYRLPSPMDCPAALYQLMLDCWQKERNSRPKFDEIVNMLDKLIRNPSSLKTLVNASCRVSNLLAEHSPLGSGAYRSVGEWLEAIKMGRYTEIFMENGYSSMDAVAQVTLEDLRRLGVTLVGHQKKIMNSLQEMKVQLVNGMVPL
For experiment [14] the target is unchanged. The following applies: at 10 µM.
The target in experiment [15] is Ephrin type-A receptor 7 (Homo sapiens) (UniProt Q15375). The following applies: at 1 µM.
Sequence of Ephrin type-A receptor 7 (Homo sapiens) (Q15375 28-998 limits assumed): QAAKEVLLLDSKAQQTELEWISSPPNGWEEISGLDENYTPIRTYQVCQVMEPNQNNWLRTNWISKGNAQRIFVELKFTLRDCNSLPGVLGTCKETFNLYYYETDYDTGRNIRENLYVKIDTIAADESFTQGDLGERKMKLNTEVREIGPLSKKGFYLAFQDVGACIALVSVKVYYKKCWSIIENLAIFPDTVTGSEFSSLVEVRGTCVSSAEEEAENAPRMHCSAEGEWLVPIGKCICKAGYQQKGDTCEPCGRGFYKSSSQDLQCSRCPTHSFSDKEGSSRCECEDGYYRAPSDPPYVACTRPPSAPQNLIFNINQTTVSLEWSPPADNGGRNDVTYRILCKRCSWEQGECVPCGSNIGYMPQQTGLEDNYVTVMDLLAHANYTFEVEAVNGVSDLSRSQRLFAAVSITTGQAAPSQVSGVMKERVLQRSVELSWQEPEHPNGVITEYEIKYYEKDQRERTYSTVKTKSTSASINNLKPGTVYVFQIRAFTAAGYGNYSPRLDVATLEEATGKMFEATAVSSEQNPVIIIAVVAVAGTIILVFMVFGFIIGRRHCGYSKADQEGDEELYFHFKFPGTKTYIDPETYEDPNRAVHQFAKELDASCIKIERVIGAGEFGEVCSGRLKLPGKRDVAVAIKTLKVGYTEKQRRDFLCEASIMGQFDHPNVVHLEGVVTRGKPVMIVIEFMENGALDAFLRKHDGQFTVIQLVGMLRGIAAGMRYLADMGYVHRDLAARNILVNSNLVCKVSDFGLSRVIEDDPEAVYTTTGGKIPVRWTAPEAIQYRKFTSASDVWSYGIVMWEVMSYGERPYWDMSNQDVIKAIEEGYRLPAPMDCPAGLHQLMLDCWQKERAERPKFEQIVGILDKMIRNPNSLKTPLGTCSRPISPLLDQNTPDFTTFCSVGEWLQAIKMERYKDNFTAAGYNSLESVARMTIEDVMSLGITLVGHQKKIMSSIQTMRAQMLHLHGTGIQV
The target is the same in experiment [16]. The following applies: at 10 µM.
The target in experiment [17] is T5, Ephrin type-A receptor 8 (Homo sapiens) (UniProt P29322).
T5 sequence (whole entry): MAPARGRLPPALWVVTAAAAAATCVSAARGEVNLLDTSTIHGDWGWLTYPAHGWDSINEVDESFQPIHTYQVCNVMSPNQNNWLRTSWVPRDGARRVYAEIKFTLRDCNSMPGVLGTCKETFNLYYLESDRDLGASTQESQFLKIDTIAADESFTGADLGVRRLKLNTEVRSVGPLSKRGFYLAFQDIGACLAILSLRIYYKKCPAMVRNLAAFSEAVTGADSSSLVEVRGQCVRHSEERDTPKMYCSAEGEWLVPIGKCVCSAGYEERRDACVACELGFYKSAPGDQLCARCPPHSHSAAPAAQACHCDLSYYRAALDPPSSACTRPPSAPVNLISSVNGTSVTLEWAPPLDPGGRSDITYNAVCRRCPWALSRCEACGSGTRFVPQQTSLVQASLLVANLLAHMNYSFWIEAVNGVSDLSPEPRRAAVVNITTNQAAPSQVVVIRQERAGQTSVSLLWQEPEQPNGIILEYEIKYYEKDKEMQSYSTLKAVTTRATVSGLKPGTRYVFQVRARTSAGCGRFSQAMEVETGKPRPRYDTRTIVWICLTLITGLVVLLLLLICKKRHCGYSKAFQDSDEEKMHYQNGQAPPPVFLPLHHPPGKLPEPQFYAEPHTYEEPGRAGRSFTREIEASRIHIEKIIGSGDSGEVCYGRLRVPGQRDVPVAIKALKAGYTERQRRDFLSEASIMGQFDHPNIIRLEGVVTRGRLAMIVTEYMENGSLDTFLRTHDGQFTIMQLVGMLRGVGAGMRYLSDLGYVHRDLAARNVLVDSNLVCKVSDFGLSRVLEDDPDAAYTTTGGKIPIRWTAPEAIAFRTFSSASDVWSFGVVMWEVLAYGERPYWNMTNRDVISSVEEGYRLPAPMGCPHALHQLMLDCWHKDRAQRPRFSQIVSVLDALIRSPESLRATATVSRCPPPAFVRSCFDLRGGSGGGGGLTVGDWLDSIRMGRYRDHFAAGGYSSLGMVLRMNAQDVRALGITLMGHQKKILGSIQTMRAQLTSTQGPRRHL
As to conditions: at 1 µM.

In experiment [18] the target is T5, Ephrin type-A receptor 8 (Homo sapiens). The following applies: at 10 µM.
In experiment [19] the target is T6, Ephrin type-B receptor 1 (Homo sapiens) (UniProt P54762).
T6 sequence (whole entry): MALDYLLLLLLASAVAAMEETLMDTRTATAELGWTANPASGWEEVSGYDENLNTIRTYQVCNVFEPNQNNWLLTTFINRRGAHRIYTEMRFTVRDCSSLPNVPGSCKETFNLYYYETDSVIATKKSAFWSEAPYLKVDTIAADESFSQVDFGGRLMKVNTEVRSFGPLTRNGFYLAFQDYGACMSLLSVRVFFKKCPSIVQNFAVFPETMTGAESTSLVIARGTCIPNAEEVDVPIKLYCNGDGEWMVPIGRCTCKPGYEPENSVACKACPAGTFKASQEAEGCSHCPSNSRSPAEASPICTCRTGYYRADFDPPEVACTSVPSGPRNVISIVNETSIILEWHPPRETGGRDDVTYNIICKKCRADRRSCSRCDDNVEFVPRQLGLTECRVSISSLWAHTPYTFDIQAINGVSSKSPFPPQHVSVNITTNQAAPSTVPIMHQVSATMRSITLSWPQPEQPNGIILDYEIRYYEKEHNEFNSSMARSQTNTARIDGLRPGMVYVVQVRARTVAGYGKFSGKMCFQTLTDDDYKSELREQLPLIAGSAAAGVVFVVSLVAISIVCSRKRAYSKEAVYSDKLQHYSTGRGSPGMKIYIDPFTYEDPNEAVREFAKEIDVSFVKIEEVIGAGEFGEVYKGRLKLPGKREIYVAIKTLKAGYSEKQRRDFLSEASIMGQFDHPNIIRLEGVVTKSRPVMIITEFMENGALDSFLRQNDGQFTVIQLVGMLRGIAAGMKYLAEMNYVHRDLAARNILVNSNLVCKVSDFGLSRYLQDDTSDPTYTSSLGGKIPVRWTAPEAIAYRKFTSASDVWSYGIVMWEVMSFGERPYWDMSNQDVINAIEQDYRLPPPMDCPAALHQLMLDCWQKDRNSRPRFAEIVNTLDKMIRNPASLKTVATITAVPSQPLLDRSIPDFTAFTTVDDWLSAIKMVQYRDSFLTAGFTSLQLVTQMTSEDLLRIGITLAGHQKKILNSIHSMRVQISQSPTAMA
The following applies: at 1 µM.

As usually defined, the residual activity is the signal under treatment as a percentage of the control signal.

SMILES strings stand for the structures.

Sequence of Ephrin type-A receptor 2 (Homo sapiens) (P29317 whole entry): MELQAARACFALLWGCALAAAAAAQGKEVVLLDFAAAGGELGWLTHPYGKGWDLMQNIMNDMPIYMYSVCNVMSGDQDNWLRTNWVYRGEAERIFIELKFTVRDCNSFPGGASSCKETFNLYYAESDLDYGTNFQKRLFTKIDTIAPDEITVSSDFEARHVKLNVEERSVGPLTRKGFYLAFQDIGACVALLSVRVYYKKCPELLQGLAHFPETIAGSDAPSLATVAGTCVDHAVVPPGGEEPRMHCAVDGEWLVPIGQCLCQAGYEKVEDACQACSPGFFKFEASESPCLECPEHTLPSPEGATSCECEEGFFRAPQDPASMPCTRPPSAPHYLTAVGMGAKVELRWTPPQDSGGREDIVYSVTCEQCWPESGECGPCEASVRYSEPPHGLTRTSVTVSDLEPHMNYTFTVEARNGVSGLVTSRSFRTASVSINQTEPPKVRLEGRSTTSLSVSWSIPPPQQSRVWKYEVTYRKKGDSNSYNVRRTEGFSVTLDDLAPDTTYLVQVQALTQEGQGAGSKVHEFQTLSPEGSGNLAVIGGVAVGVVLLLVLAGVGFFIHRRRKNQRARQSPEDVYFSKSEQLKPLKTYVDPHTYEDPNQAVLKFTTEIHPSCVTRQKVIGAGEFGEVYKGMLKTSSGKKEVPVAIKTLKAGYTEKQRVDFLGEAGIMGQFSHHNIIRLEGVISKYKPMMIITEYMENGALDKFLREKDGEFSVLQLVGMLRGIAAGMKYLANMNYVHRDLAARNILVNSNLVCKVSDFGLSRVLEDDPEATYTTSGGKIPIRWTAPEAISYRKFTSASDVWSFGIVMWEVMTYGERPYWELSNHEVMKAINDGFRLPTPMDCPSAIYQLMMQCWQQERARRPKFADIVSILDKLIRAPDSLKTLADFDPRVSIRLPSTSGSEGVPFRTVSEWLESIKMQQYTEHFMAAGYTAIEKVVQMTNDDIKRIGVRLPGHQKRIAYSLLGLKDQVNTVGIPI
Sequence of Ephrin type-A receptor 4 (Homo sapiens) (P54764 whole entry): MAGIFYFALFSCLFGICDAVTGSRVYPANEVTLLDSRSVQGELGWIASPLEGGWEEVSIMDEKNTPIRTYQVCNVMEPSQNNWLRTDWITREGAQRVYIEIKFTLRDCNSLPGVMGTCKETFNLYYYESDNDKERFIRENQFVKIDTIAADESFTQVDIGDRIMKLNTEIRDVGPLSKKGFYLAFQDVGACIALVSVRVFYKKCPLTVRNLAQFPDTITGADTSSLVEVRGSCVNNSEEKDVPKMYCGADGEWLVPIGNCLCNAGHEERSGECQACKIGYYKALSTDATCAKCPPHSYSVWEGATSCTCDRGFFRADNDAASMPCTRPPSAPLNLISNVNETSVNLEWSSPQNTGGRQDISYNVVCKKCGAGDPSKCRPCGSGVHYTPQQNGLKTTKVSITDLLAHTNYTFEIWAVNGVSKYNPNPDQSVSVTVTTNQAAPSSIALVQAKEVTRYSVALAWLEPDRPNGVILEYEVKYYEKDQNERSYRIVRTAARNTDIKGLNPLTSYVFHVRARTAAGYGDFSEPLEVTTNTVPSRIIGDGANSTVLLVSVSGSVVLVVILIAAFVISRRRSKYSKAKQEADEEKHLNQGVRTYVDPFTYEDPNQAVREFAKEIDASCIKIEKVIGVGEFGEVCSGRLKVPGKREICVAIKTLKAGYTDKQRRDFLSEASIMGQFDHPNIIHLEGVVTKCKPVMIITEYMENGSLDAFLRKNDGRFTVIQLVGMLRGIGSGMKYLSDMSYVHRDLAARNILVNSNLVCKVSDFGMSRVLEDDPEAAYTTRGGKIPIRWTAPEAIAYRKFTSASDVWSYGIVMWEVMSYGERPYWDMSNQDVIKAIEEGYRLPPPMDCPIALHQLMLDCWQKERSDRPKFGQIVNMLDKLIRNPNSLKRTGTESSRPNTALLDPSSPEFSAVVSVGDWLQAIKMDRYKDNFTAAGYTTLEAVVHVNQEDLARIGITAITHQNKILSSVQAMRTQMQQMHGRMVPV

Turning to `CC(C)[C@H](CO)Nc1nc(Nc2cccc(Cl)c2)c2ncn(C(C)C)c2n1`, the residual activity in experiment [1] amounted to 116%; in experiment [2], 92%; in experiment [3] it was 99%; in experiment [4], 86%; in experiment [5], 69%; in [6], 14%. In addition, the residual activity in experiment [7] turned out to be 69%; in experiment [8] it was 27%; in [9], 86%; in experiment [10] it was 31%; in [11], 95%; in experiment [12] it was 47%. Further, the residual activity in [13] amounted to 83%; in experiment [14] it was 14%; in experiment [15], 76%; in [16], 28%; in experiment [17], 85%; in experiment [18], 46%. In [19], the residual activity amounted to 63%.
As for `O=C1NC(=O)c2c1c1c3ccccc3n3c1c1c2c2ccccc2n1C1CCC3O1`, the residual activity was 16% in experiment [1]; 8% in [2]; 91% in [3]; 58% in experiment [4]; 94% in experiment [7]; 98% in [8]. For the same compound, the residual activity is 94% in [13]; 92% in experiment [14]; 100% in [15]; 100% in [16]; 96% in [17]; 94% in experiment [18].
